We go through 40 molecules from ChEMBL document CHEMBL3988442, “University of Dundee, Small-Polar-MMV Screening Library” (2021).

The target of the assay is T1, Aspartate--tRNA(Asp/Asn) ligase (Mycobacterium tuberculosis (strain ATCC 25618 / H37Rv)) (UniProt P9WFW3).
T1 sequence (whole entry): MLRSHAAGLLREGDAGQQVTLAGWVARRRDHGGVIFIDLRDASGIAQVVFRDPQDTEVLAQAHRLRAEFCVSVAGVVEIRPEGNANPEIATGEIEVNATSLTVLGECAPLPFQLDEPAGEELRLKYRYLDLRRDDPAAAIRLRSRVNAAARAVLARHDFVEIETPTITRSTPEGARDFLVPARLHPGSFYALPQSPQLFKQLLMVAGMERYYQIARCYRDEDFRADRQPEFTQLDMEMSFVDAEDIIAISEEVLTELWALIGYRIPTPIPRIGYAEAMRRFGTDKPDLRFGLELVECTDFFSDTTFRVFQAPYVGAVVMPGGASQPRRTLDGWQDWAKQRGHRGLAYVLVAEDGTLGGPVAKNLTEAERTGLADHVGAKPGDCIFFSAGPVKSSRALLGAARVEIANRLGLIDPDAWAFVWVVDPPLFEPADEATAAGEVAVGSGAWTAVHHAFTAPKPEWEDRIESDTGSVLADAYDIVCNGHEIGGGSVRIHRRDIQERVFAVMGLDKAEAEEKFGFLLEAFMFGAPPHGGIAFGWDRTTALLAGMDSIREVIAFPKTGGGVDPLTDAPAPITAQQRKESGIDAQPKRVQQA
As to the kind of experiment: Assay for Asp RNA synthetase-1 from Mycobacterium tuberculosis. The class given is functional. Details: scale not given: in the data most compounds retested in dose-response had high values. The following applies: 30 µM.
With `CN(Cc1csc(-c2cccs2)n1)C(=O)CCn1ccccc1=O`, the Percent Effect is -1.85%.
The value for `CC1CCN(C(CNC(=O)CCn2cccn2)c2cccs2)CC1` (stereo not given) was -0.241%; that for `CS(=O)(=O)NCCC(=O)NC1CCc2nccn2C1` (stereo not given) was 3.25%; that for `CCS(=O)(=O)c1ccc(N2CCC(NC(=O)CCC(C)C)CC2)cc1` was -2.31%.
The value for `COc1ccccc1CN(C)c1nccc(-c2cn(C)nc2C)n1` was -1.34%; that for `CCc1nc(CCNC(=O)Nc2ccc(C(=O)NC)cc2C)cs1` was -2.88%.
Take `CC(C)c1noc(CN2CCC3(CCCO3)CCC2=O)n1` (stereo not given): the Percent Effect is -1.21%.
To `Cc1nn(C)cc1CNC(=O)c1cn(CCC2CCCCN2)nn1` (stereo not given) belongs -2.13%; to `CCc1cc(N2CCSCC2)n2nc(C)c(C)c2n1`, 4.1%.
To `CN(CCNC(=O)N1CCN(Cc2ccon2)CC1)c1ccccc1` belongs 2.1%; to `COc1ccccc1CN1C(=O)O[C@@H]2CN(c3nccs3)C[C@@H]21`, -1.39%; to `COCCc1noc(CN(C)C2CCCN(c3ccc(C)nn3)C2)n1` (stereo not given), 0.172%.
To `N#Cc1cccc(CS(=O)(=O)NCC(O)Cc2ccccc2)c1` (stereo not given) belongs -0.908%; to `Cc1ccc(C(NC(=O)[C@H]2CC[C@@H](O)CC2)c2cccnc2)cc1C` (stereo not given in full), -3.21%.
Consider `O=C(NCCc1csc(N2CCCC2)n1)N(C1CCCC1)C1CC1`, for which the Percent Effect came to 4.33%.
To `COCc1nc(CN2CCC3(CCCO3)CCC2=O)no1` (stereo not given) belongs -3.94%; to `N#Cc1ccnc(N2CCC(c3nccn3Cc3cscn3)CC2)c1`, -4.66%.
For the molecule `Cc1nc(C2CCCN2C(=O)CNS(C)(=O)=O)no1` (stereo not given), the Percent Effect was found to be 0.586%.
The value for `Cc1nccn1CCC1CCCCN1Cc1ccncc1` (stereo not given) was -1.16%; that for `COc1cc(CNC(=O)NCCCF)cc(Br)c1OC` was -0.885%; that for `CCCS(=O)(=O)N1CCC(NC(=O)c2cc(C)c(CC)s2)CC1` was -2.13%.
The value for `O=c1oc(-c2cccs2)nn1CC(O)c1ccc(F)cc1` (stereo not given) was -0.425%; that for `Cc1cnn(Cc2cc(F)ccc2F)c1NC(=O)C1COCCO1` (stereo not given) was -0.287%; that for `CC(=O)N1CCCN(c2nccc(-c3cn(C)nc3C)n2)CC1` was -4.22%.
To `O=C(C1CC(=O)N(C2CCCC2)C1)N1CCN(CCn2cccc2)CC1` (stereo not given) belongs -2.4%; to `COCc1nc2n(n1)CCCC2Nc1nc(C2CC2)ns1` (stereo not given), 0.0804%; to `CCCS(=O)(=O)N1CCC(NC(=O)c2ccc(Cl)s2)CC1`, 0.379%.
In the case of `O=C(NCC(F)(F)F)NC1CCCc2c1cnn2CCO` (stereo not given), the Percent Effect was -1.62%.
The value for `CN(C)C(=O)CN(C)C(=O)c1cnc(Cc2ccc(F)cc2)s1` was -1.57%; that for `Cc1nn(CCO)c(C)c1CNC1CCc2c(Cl)cccc21` (stereo not given) was 0.54%.
To `Cc1cc(N2CCN(Cc3ccc(-c4cc[nH]n4)o3)CC2)cc(C)n1` belongs 0.126%.
The value for `CC(=O)Nc1cc(C(=O)N2CCOCC2c2ccc(C)o2)ccc1F` (stereo not given) was -5.67%.
As to `Cc1cccc(NC(=O)[C@@H]2CCCN2CC(=O)N2CCCCCC2)n1`, the Percent Effect was -2.13%.
The value for `Cc1n[nH]c(C2CN(CC(=O)NCc3ccco3)CCO2)n1` (stereo not given) was 0.448%; that for `Cc1ccc(N2CCCC(N(C)Cc3cc(C)no3)C2)nn1` (stereo not given) was -1.94%.
On to `Cc1ccc(C#N)c(N2CCC(c3nccn3Cc3cscn3)CC2)n1`, for which the Percent Effect was 2.26%.
Regarding `Cc1nn(-c2ccccc2)c2c1C(c1ccc(C(=O)O)cc1)CC(=O)N2` (stereo not given), the Percent Effect came to 1.57%.
For `CN1C(=O)CC(C(=O)O)C12CCN(Cc1ccc(F)cc1Cl)CC2` (stereo not given), the Percent Effect was -1.07%.
The value for `COc1cccc(CN(C)C(=O)CN2CCN(CCO)CC2)c1` was -0.747%.
To `Cc1cc(F)ccc1OC1(C(=O)O)CCN(Cc2cccnc2N)CC1` belongs -3.76%.
